# Screening results deposited in PubChem BioAssay by National Center for Advancing Translational Sciences (NCATS).
# This is a sample that favours compounds with a hit; in the whole collection about 11% have one here.
# SW480 rereplic – DNA re-replication induction in SW480 cells; SW480 DNA re-replication, Hoechst DNA content imaging, 48 h; 1.8% of 340,000 active; Potency, µM (titrated, usually from 46.1 µM), actives largely listed as activators; also: nearly all actives have a fitted effect of over 55% in size
#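 Cells (250 per well) received 23 nL compound or DMSO by pin tool and were kept 48 hr at 37 C, 5% CO2. Nuclei were then stained with Hoechst for 40 min and scanned for DNA content.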
# MCF10A rerep – induces DNA re-replication in MCF 10a normal breast cells. MCF 10A DNA re-replication, Hoechst nuclear intensity, 48 h. Potency, µM (series often up to 46.1 µM), usual class: activators. 2.9% of 350,000 active. AID 624296; also: nearly all actives have a fitted effect of over 50% in size
# Gal4-VP16 FLuc – counter-screen for ROR gamma inhibitors: Gal4-VP16 reporter | Drosophila S2 Gal4-VP16 UAS-luciferase, luminescence, 20 h | Potency, µM (highest dose often 53.6 µM), actives largely listed as inhibitors | 3.5% of 310,000 active;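 also: Gal4-VP16 expression switched on by copper sulfate through the metallothionein promoter; nearly all actives have a fitted effect of over 50% in size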
# IL1B secr inh – blocks inflammasome-driven IL-1 beta release; THP-1 LPS/ATP IL-1B secretion, AlphaLISA, 16 h; active compounds read low; activity change, % at 57.5 µM; 4.7% of 360,000 active; AID 743279; in the data active = activity change below about -50%; inconclusive = mostly about -30% to -49%
#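 THP-1 cells pretreated 1 hr with compounds (up to 57.5 uM final), then stimulated with LPS (250 ng/mL final) plus ATP (1.25 mM final); secreted IL-1B measured by AlphaLISA after 16 hr, decreased signal indicating inhibition.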
# RORgamma inh – blocks mouse ROR gamma transcriptional activity; P51450; Drosophila S2 Gal4-RORgamma UAS-luciferase reporter, 20 h; Potency, µM (doses to about 53.6 µM), most hits filed as inhibitors; 5.4% of 310,000 active; also: nearly all actives have a fitted effect of over 60% in size
#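 A Gal4/UAS one-hybrid system in insect cells: metallothionein-promoter Gal4–ROR gamma fusion plus Photinus luciferase reporter. Copper sulfate 700 uM final, 20 hr ambient incubation, luminescent detection after 10 min with reagent.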
# A number is an active result; . = inactive; ? = inconclusive; / = no result given; [ ] = dose if it differs, or a comment. Unless noted, calls follow the shape of the dose curve; as a rule, active = well fitted curve in the direction sought with a large enough effect; inconclusive = small, poorly fitted or top-dose-only effect, or another doubt; inactive = no such curve, though single readings can be large; an effect the other way counts as inactive or inconclusive.
SMILES,SW480 rereplic,MCF10A rerep,Gal4-VP16 FLuc,IL1B secr inh,RORgamma inh
COc1ccc(S(=O)(=O)NC2CCCC2)cc1C(N)=O,.,.,.,.,.
O=C(c1cc(-c2cccnc2)nc2ccccc12)N1CCCc2ccccc21,?,?,.,.,.
O=C(NCCCN1CCOCC1)c1ccc(Br)cc1,.,.,.,.,.
O=C(Nc1ncc(Cc2cccc(Cl)c2)s1)c1ccc([N+](=O)[O-])cc1,.,.,2.8µM,.,5µM
CCC(C(=O)NCCc1c[nH]c2ccc(C)cc12)c1ccccc1 (stereo unspecified),.,?,.,.,.
CC(=O)Nc1cc(C(=O)N(C)Cc2ccccc2)ccc1S(=O)(=O)c1ccc(C)cc1,.,.,.,.,.
CC(=O)c1c(C)[nH]c(C(=O)CSc2nnc(-c3cccs3)n2Cc2ccccc2)c1C,.,20.6µM,.,.,.
CCCCN(CCCC)C(=O)CSc1nnc(-c2cc(OC)c(OC)c(OC)c2)o1,.,.,.[0.365 µM],-54,.
CC1(C(=O)NS(=O)(=O)Cc2ccccc2C(F)(F)F)CCN1C(=O)Cc1ccsc1 (stereo unspecified),/,/,/,.,/
O=C(Nc1cccc(-c2cccc(Cl)c2)c1)C1CCN(Cc2ccon2)CC1,?,.,?,-61,?
Cc1cccc(C)c1NC(=O)CCCSc1nc2ccccc2s1,.,?,.,.,.
CC1=NN(C(=O)c2ccc(Cn3ccc([N+](=O)[O-])n3)cc2)C(O)(C(F)(F)F)C1 (stereo unspecified),?,?,12.6µM,.,10µM
Cc1cc(C)c(S(=O)(=O)/N=C2/C=C(SCC(=O)O)C(=O)c3ccccc32)cc1C,.,?,?,?,.
COc1ccc(-c2ccc(-c3nc4c(c(=O)[nH]c(=O)n4Cc4ccccc4)n3C)o2)c([N+](=O)[O-])c1,.,.,.,.,.[10 µM]
Cc1cccc(N2CCN(CC(=O)Nc3nccs3)CC2)c1C,.,?,.,.,10µM
O=C(NCc1cccnc1)c1cc(C2CCCCN2C(=O)c2cccs2)on1 (stereo unspecified),/,/,/,.,/
CC(CCc1ccccc1)NC(=O)c1nnc(Cc2ccc(Cl)cc2)o1 (stereo unspecified),.,.,.,-59,.
NC(=O)c1oc2ccccc2c1NC(=O)c1ccc(F)cc1,.,.,.,.,.
CCN(CC)CCCCn1c(-c2ccccc2)nc2c(NCc3ccccc3)nc(C)nc21,/,/,.,/,.
COC(=O)C[C@H]1C[C@H]2c3cc(NC(=O)Nc4ccc(C(F)(F)F)cc4)ccc3O[C@H]2[C@@H](CO)O1,/,/,/,.,/
CCCCNC(=O)C(NC(=O)c1cnc(C)cn1)C(=O)c1ccccc1 (stereo unspecified),/,/,/,.,/
O=C(N/N=C/c1ccc(Br)s1)c1ccc([N+](=O)[O-])cc1,.,.,0.631µM,.,0.447µM
O=C(Cn1ccc(NC(=O)OCc2ccccc2)nc1=O)NCCCN1CCCC1=O,.,.,/,.,/
CCn1c(-c2csc3ccccc23)n[nH]c1=S,.,.,6.31µM,.,6.31µM
O=C(OCC(=O)N1CCc2ccccc21)c1c2c(nc3ccccc13)CCCCC2,.,10µM,.,.,.
O=C(Nc1cccc(-c2csc(-c3ccccc3)n2)c1)c1cccs1,.,.,?,-63.5,?
CCN(CC)c1ccc(/C=N/NC(=S)NCc2ccccc2)c(O)c1,16.4µM,16.4µM,7.08µM,.,8.91µM
COc1cc(NC(=O)c2cccc3c(-c4cccnc4)coc23)cc(OC)c1OC,/,/,/,-78,/
C=CCc1cccc(/C=N/NC(=O)C(=O)Nc2ccc(C)cc2)c1O,.,.,11µM,.,2.2µM
CCOC(=O)[C@H](Cc1ccc(O)cc1)NC(=O)c1ccccc1,/,/,?,/,1.41µM
